Among the test systems are NCI-H23 lung; NCI-H226 lung; NCI-H322M lung; HOP-62 NSCLC; NCI-H460 lung; HOP-92 NSCLC; NCI-H522 lung; A549/ATCC NSCLC; 786-0 renal; COLO 205 colon.
Common to all, as to test: NCI-60 one-dose screen, 48 h (100 = growth as untreated, 0 = no growth, -100 = all killed)
Holding throughout (conditions): 10 µM unless noted

Compounds without any hit were thinned out: in the full panel of roughly 83,000, 20% have a hit.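 Cell lines were cultured in 96-well plates, exposed to a single compound concentration, and assessed for percent growth 48 hours later.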 Values without a mark were called inactive. The source made the active and inactive calls. Rule for the calls: active = growth percent below 10; inactive = the rest.

`O=C1/C(=C\c2cn(-c3ccccc3)nc2-c2ccc(-c3cccs3)cc2)CCc2ccccc21`: the growth is 71.4% in the assay with NCI-H23 lung; 74.4% in the assay with NCI-H226 lung; 98.5% in the assay with NCI-H322M lung; 75.5% with HOP-62 NSCLC; 47.1% in the assay on NCI-H460 lung; 78.7% with HOP-92 NSCLC. Also, the growth was 24.7% in the assay on NCI-H522 lung, 60.4% with A549/ATCC NSCLC, 73.2% in the assay on 786-0 renal and 74.6% in the assay with COLO 205 colon.

For `COc1ccc(OC)c(-c2c(C#N)c(-c3cccs3)nc3c2c(-c2ccccc2)nn3-c2ccccc2)c1`, the growth in the assay with NCI-H23 lung was 105%; in the assay on NCI-H226 lung, 102%; in the assay with NCI-H322M lung, 110%; in the assay on HOP-62 NSCLC it was 105%; in the assay on NCI-H460 lung, 101%; in the assay on HOP-92 NSCLC, 106%. For the same compound, the growth was 87.8% with NCI-H522 lung, 101% with A549/ATCC NSCLC, 103% in the assay with 786-0 renal and 110% in the assay with COLO 205 colon.

For `Cc1nnc(-n2c(O)cc(=O)n(-c3ccccc3)c2=S)nc1/C=C/c1ccc(N(C)C)cc1`, the growth in the assay on NCI-H23 lung is 60.9%; in the assay on NCI-H226 lung, 61.2%; in the assay with NCI-H322M lung, 50.5%; in the assay on HOP-62 NSCLC it was 39.2%; with NCI-H460 lung it was 62.4%; in the assay on HOP-92 NSCLC, 43.7%. Also, the growth was 19.2% in the assay on NCI-H522 lung, 51.2% in the assay with A549/ATCC NSCLC, 49.5% in the assay on 786-0 renal and 39.7% in the assay with COLO 205 colon.

For the compound `O=C1c2c(c3c4ccccc4[nH]c3c3ccc4ccccc4c23)C(=O)N1CCN1CCCCC1`, the growth was 30.5% in the assay with NCI-H23 lung; 67.5% in the assay on NCI-H226 lung; 61.1% in the assay with NCI-H322M lung; -11.9% (active) in the assay with HOP-62 NSCLC; 4.88% (active) in the assay on NCI-H460 lung; 53% in the assay with HOP-92 NSCLC. The growth is 38% in the assay with NCI-H522 lung, 32.3% in the assay on A549/ATCC NSCLC, 26% with 786-0 renal and 47% in the assay on COLO 205 colon.

For the compound `CN(C)CCNc1nc2c3cc(Cl)ccc3nn2c2ccccc12`, the growth in the assay on NCI-H23 lung is 45.5%; in the assay on NCI-H226 lung, 61.1%; with NCI-H322M lung, 40.2%; in the assay with HOP-62 NSCLC, 43.9%; in the assay with NCI-H460 lung, 15.8%; in the assay with HOP-92 NSCLC, 36.8%. For the same compound, the growth was 67% in the assay on NCI-H522 lung, 31.5% in the assay on A549/ATCC NSCLC, 38.1% in the assay on 786-0 renal and 26.3% with COLO 205 colon.

On to `O=C(O)c1[nH]c(=O)[nH]c(=O)c1[N+](=O)[O-]`, for which the growth is 109% in the assay with NCI-H23 lung; 108% in the assay with NCI-H226 lung; 119% in the assay with NCI-H322M lung; 104% with HOP-62 NSCLC; 115% in the assay with NCI-H460 lung; 88% in the assay on HOP-92 NSCLC. Moreover, the growth in the assay on NCI-H522 lung was 138%; in the assay with A549/ATCC NSCLC, 106%; in the assay with 786-0 renal, 106%; in the assay with COLO 205 colon, 112%.

`CN(CCn1sc(=O)n(Cc2ccccc2)c1=O)Cc1ccc2c(Cl)cc(Cl)c(O)c2n1`: the growth with NCI-H23 lung was 50.1%; in the assay with NCI-H226 lung, 61.9%; with NCI-H322M lung, 41%; in the assay on HOP-62 NSCLC it was 25.2%; with NCI-H460 lung, 19.8%; with HOP-92 NSCLC, 36%. The growth with NCI-H522 lung was 80.9%; in the assay with A549/ATCC NSCLC it was 32.6%; in the assay with 786-0 renal, 37.6%; in the assay with COLO 205 colon, 93.7%.

On to `COC1C[C@H](O[C@@H]2C[C@H](O[C@@H]3C[C@H](O[C@@H]4C(=O)c5c(cc6cc(O[C@H]7C[C@@H](O[C@H]8C[C@@H](O)[C@H](O)C(C)O8)[C@H](O)C(C)O7)c(C)c(O)c6c5O)C[C@H]4C(OC)C(=O)[C@@H](O)[C@@H](C)O)OC(C)[C@H]3O)OC(C)[C@@H]2O)OC(C)[C@@H]1O` (stereo not given in full), for which the growth is -1.75% (active) in the assay with NCI-H23 lung; 3.22% (active) in the assay on NCI-H226 lung; 6.22% (active) with NCI-H322M lung; -7.62% (active) in the assay on HOP-62 NSCLC; 6.26% (active) in the assay on NCI-H460 lung; -12.1% (active) in the assay with HOP-92 NSCLC. The growth is -33.1% (active) with NCI-H522 lung, 1.74% (active) in the assay on A549/ATCC NSCLC, -5.74% (active) in the assay with 786-0 renal and -78.3% (active) in the assay on COLO 205 colon.

`O=C1c2cccc(NCCN=Cc3cc(O)ccc3O)c2C(=O)c2c(NCCN=Cc3cc(O)ccc3O)cccc21`: the growth in the assay on NCI-H23 lung is -26.1% (active); in the assay with NCI-H226 lung, 6.91% (active); in the assay on NCI-H322M lung it was -11.3% (active); in the assay with HOP-62 NSCLC, -9.1% (active); in the assay with NCI-H460 lung, -70.8% (active); in the assay on HOP-92 NSCLC it was -25.5% (active). Moreover, the growth in the assay with NCI-H522 lung is -65% (active); with A549/ATCC NSCLC, -55.6% (active); with 786-0 renal it was 0.261% (active); in the assay with COLO 205 colon it was -41.4% (active).

Regarding `COC(=O)[C@H]1CCCN1C[C@@H](O)CN1C(=O)/C(=C\c2cc(OC)c(OC)c(OC)c2)c2ccccc21`, the growth in the assay with NCI-H23 lung is 106%; in the assay with NCI-H226 lung, 96.6%; in the assay on NCI-H322M lung, 106%; in the assay on HOP-62 NSCLC, 108%; with NCI-H460 lung, 94.9%; in the assay on HOP-92 NSCLC, 105%. Moreover, the growth in the assay with NCI-H522 lung is 97.8%; in the assay on A549/ATCC NSCLC, 90.3%; in the assay on 786-0 renal it was 101%; in the assay on COLO 205 colon it was 121%.

As for `C#CCOc1cccc(Nc2ncnc3ccc(NC(=O)CCl)cc23)c1`, the growth in the assay with NCI-H23 lung was -66.8% (active); with NCI-H226 lung it was 21%; with NCI-H322M lung it was -18.8% (active); with HOP-62 NSCLC, -35.4% (active); with NCI-H460 lung it was -19.9% (active); in the assay on HOP-92 NSCLC, -76.5% (active). The growth was -76.3% (active) with NCI-H522 lung, -38.6% (active) in the assay on A549/ATCC NSCLC, -81.9% (active) in the assay with 786-0 renal and -64.6% (active) in the assay with COLO 205 colon.

Regarding `Cc1ccc2c(n1)C(=O)c1[nH]c3ccccc3c1C2=O`, the growth is -33.8% (active) with NCI-H23 lung; 55.7% with NCI-H226 lung; 31.8% in the assay with NCI-H322M lung; 39.5% in the assay with HOP-62 NSCLC; -50.6% (active) in the assay with NCI-H460 lung; 78% in the assay with HOP-92 NSCLC. The growth is 59.7% in the assay on NCI-H522 lung, -14.4% (active) in the assay on A549/ATCC NSCLC, 78.1% in the assay on 786-0 renal and 23.9% in the assay on COLO 205 colon.

For `CC(C)OC(=O)c1ccc2[nH]c(O)c(C(=Nc3ccc(N(C)C(=O)CN4CCN(C)CC4)cc3)c3ccccc3)c2c1`, the growth in the assay with NCI-H23 lung was -59.9% (active); with NCI-H226 lung, 20.1%; in the assay on NCI-H322M lung, -6.59% (active); in the assay on HOP-62 NSCLC, -68.8% (active); with NCI-H460 lung, -57.9% (active); in the assay on HOP-92 NSCLC, 1.36% (active). The growth in the assay with NCI-H522 lung is -60.6% (active); in the assay on A549/ATCC NSCLC, -46.7% (active); in the assay with 786-0 renal it was -92.4% (active); with COLO 205 colon, -59.4% (active).

Source of the values: PubChem BioAssay (NCI).
